C_diff_HTS: C. difficile growth inhibitors, primary screen, HTS; growth activity, negative = inhibition, % at 16 µg/mL (by protocol); AID 1259249, 2017; Clostridium difficile clinical isolate growth, OD600, 24 h; stronger effect = lower value; 86,000 compounds, 0.25% hits;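 active means mean growth activity at or below -80% and every replicate also at or below -80%; inconclusive means mean at or below -80% but some replicate above -80%; inactive means mean growth activity above -80%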;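 further: 0% = DMSO wells and -100% = levofloxacin 16 µg/mL wells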
Pf_Dd2_growth: P. falciparum Dd2 growth inhibitors, primary screen, SYBR Green fluorescence, single dose replicates; 94,000 compounds, 2.3% hits; 72 h; stronger effect = lower value; activity change, % at 10 µM; AID 1159554, 2015; in the data active means activity change below about -80%; inconclusive means no clear call, values can overlap the other calls
An asterisk follows results filed as active; ? = inconclusive; nt = no result given. Most compounds without a hit are left out; they make up all but 2.3% or so of the library.

SMILES C_diff_HTS Pf_Dd2_growth
C[C@@H]1CN([C@H](C)CO)C(=O)c2cc(NC(=O)C3CCCCC3)ccc2O[C@@H](C)CCCCO[C@@H]1CN(C)C(=O)Nc1cccc2ccccc12 6.7 -90.9*
CCC(=O)N1[C@H](CO)[C@H](c2ccc(C3=CCCCC3)cc2)[C@@H]1CNC1CCCC1 17.1 -75.7
CO[C@@H]1CN(C)C(=O)c2ccc(NC(=O)c3nc4ccccc4s3)cc2OC[C@H](C)N(Cc2ccncc2)C[C@H]1C nt -61.2
C[C@@H]1CN([C@H](C)CO)C(=O)c2cc(NC(=O)Nc3cccc4ccccc34)ccc2O[C@@H](C)CCCCO[C@@H]1CN(C)S(=O)(=O)c1cccs1 nt -88.4*
CCC(=O)Nc1ccc2c(c1)C(=O)N(C)C[C@@H](OC)[C@H](C)CN(C(=O)NC(C)C)[C@@H](C)CO2 -0.4 28.4
CCCC(=O)Nc1ccc2c(c1)OC[C@H](C)N(Cc1ccc(F)cc1)C[C@@H](C)[C@H](OC)CN(C)C2=O nt -60.7
COc1ccc(S(=O)(=O)N(C)C[C@H]2OCCCC[C@@H](C)Oc3ccc(NS(=O)(=O)c4ccc(Cl)cc4)cc3C(=O)N([C@H](C)CO)C[C@H]2C)cc1 -1.7 -90.1*
CO[C@H]1CN(C)C(=O)c2ccc(NS(C)(=O)=O)cc2OC[C@@H](C)N(Cc2nccs2)C[C@H]1C nt 2.3
C[C@@H]1CCCCO[C@@H](CN(C)Cc2ccc(C(F)(F)F)cc2)[C@H](C)CN([C@H](C)CO)C(=O)c2cc(NC(=O)Nc3ccc(F)cc3)ccc2O1 nt 9.2
C[C@H]1CN([C@@H](C)CO)S(=O)(=O)c2ccc(/C=C/c3ccccc3)cc2O[C@H]1CN(C)Cc1cccnc1 4.0 -81.6*
COc1ccc(NC(=O)Nc2ccc3c(c2)CC(=O)N([C@@H](C)CO)C[C@H](C)[C@H](CN(C)CC2CC2)O3)cc1 -4.5 -77.8
CCCNC(=O)N1[C@H](CO)[C@@H](c2ccc(-c3ccccc3F)cc2)[C@@H]1C#N 1.2 -16.5
CCC(=O)N1C[C@H](C)[C@H](OC)CN(C)C(=O)c2cc(NC(=O)c3ccc(F)cc3)ccc2OC[C@H]1C nt 7.6
O=C(NCC[C@H]1CC[C@H](NS(=O)(=O)c2cccc(Cl)c2)[C@H](CO)O1)c1cnccn1 -5.4 14.3
C[C@@H]1CN([C@@H](C)CO)C(=O)Cc2cc(NC(=O)Nc3ccc(F)cc3)ccc2O[C@H]1CN(C)CC1CCCCC1 9.7 -88.7*
COC(=O)C[C@@H]1CC[C@@H]2[C@H](COc3ccc(NC(=O)c4cc(C)on4)cc3C(=O)N2C)O1 3.5 -4.3
CCC(=O)Nc1ccc2c(c1)OC[C@@H](C)N(C(=O)c1ccc(F)cc1)C[C@@H](C)[C@@H](OC)CN(C)C2=O nt -48.0
CNC[C@H]1Oc2ccc(NC(=O)Nc3ccc4c(c3)OCO4)cc2C(=O)N([C@@H](C)CO)C[C@H]1C 1.2 -5.0
CO[C@@H]1CN(C)C(=O)c2ccc(NC(=O)c3nc4ccccc4s3)cc2OC[C@@H](C)N(Cc2cccnc2)C[C@H]1C 10.2 -90.1*
CO[C@H]1CN(C)C(=O)c2ccc(NC(=O)c3ccccc3F)cc2OC[C@@H](C)N(C(=O)c2ccccc2F)C[C@H]1C nt -20.6
N#C[C@H]1[C@H](c2ccc(C#CC3CC3)cc2)[C@@H](CO)N1S(=O)(=O)c1ccccc1 3.6 -57.8
COc1ccc2c3c([nH]c2c1)[C@@H](CO)N(Cc1ccc(F)cc1)CC31CN(Cc2ccccn2)C1 8.3 ?
O=C(C1CC1)N1CCCCN2[C@@H](CO)[C@@H](c3ccc(-c4ccncc4)cc3)[C@@H]2C1 -5.3 17.2
O=C(Nc1ccccc1)N1C[C@H]2[C@@H](c3ccccc31)[C@H](CO)N2C(=O)c1cccnc1 3.2 12.2
COc1ccc(S(=O)(=O)N(C)C[C@@H]2Oc3cc(-c4ccccc4OC)ccc3S(=O)(=O)N([C@H](C)CO)C[C@@H]2C)cc1 6.1 -50.0
SMILES C_diff_HTS Pf_Dd2_growth
CO[C@H](CN(C)Cc1ccc2c(c1)OCO2)[C@@H](C)CN(C(=O)c1ccccc1)[C@@H](C)CO nt -7.4
N#C[C@@H]1[C@@H](c2ccc(C#Cc3ccc(F)cc3)cc2)[C@H](CO)N1C(=O)C1CCCC1 6.8 -86.0*
CNC[C@H]1Oc2c(NC(=O)c3ccc(-c4nccs4)cc3)cccc2C(=O)N([C@H](C)CO)C[C@@H]1C -6.9 -6.4
COc1ccccc1NC(=O)N(C)C[C@@H]1OCc2ccccc2-c2c(n(C)c3ccccc23)C(=O)N([C@H](C)CO)C[C@H]1C nt -38.9
O=C1CN(Cc2ccc(F)cc2)C[C@@H]2[C@@H](c3ccc(Br)cc3)[C@@H](CO)N12 6.1 38.5
C[C@H]1CN([C@@H](C)CO)C(=O)c2cccc(NC(=O)c3cnccn3)c2O[C@@H]1CN(C)Cc1ccc(C(=O)O)cc1 -3.2 -14.2
CC(C)NC(=O)Nc1ccc2c(c1)C(=O)N([C@H](C)CO)C[C@H](C)[C@H](CN(C)Cc1ccc(C(=O)Nc3ccccc3N)cc1)OCCCC[C@@H](C)O2 4.3 ?
C[C@@H]1CN([C@@H](C)CO)C(=O)Cc2cc(NS(=O)(=O)c3ccc(Cl)cc3)ccc2O[C@H]1CN(C)Cc1ccc(C(=O)Nc2ccccc2N)cc1 4.8 -53.7
C[C@@H]1CCCCO[C@H](CN(C)S(=O)(=O)c2ccc(Cl)cc2)[C@@H](C)CN([C@@H](C)CO)C(=O)c2cc(NC(=O)Nc3cccc4ccccc34)ccc2O1 -1.2 -81.2*
C[C@@H]1CN([C@@H](C)CO)C(=O)c2cc(NC(=O)Nc3ccc(F)cc3)ccc2O[C@@H](C)CCCCO[C@@H]1CN(C)C(=O)Nc1ccc2c(c1)OCO2 3.0 -89.3*
C[C@H]1CCCCO[C@@H](CN(C)CC2CCCCC2)[C@@H](C)CN([C@@H](C)CO)C(=O)c2cc(NC(=O)Nc3ccc4c(c3)OCO4)ccc2O1 -5.7 -81.2*
COc1ccc2c3c([nH]c2c1)[C@H](CO)N(Cc1ccc(F)cc1)CC31CCN(C(C)=O)CC1 4.5 -88.9*
COc1ccc(NC(=O)Nc2ccc3c(c2)[C@H]2C[C@@H](CC(=O)O)O[C@@H](CO)[C@H]2O3)cc1 nt 28.1
CCC(=O)N1CCC2(CC1)CN(Cc1ccc3c(c1)OCO3)[C@@H](CO)c1c2c2ccc(OC)cc2n1C -1.9 -91.0*
C[C@@H]1CN([C@H](C)CO)C(=O)c2cc(NC(=O)Cc3ccccc3)ccc2O[C@H]1CN(C)C(=O)Nc1ccc(F)cc1 7.8 0.4
C[C@@H]1CN([C@@H](C)CO)C(=O)c2cc(NC(=O)Nc3ccc(F)cc3)ccc2O[C@@H](C)CCCCO[C@@H]1CN(C)CC1CCCCC1 0.6 ?
COc1ccc(-c2cnc3c(c2)C(=O)N([C@@H](C)CO)C[C@@H](C)[C@@H](CN(C)C(=O)Cc2ccccn2)O3)cc1 -5.8 2.1
O=C(C1CCCC1)N1CC(=O)N2[C@H](CO)[C@H](c3ccc(-c4cccnc4)cc3)[C@H]2C1 -5.5 -90.5*
O=C(Nc1ccccc1)N1C[C@H]2[C@@H](c3ccccc31)[C@@H](CO)N2C(=O)c1cccnc1 2.9 -5.2
CC(C)C#Cc1ccc2c(c1)O[C@@H](CN(C)C(=O)C1CCCCC1)[C@H](C)CN([C@H](C)CO)S2(=O)=O 42.6 -82.6*
O=C(NCC[C@@H]1CC[C@@H](NC(=O)C2CC2)[C@H](CO)O1)Nc1ccc(Cl)cc1 -2.1 nt
COc1ccc(NC(=O)Nc2ccc3c(c2)CC(=O)N([C@H](C)CO)C[C@H](C)[C@@H](CN(C)CC2CCCCC2)O3)cc1 -0.6 -86.2*
